PubChem BioAssay AID463173 (ICCB-Longwood Screening Facility, Harvard Medical School, 2010)
Out of some 52,000 compounds screened, about 4,300 (8.3%) were called active. Many of the other results were omitted from the sample, so actives are more common in it than they were. Values without a mark were called inactive. Rule as the data show it: active = survival mostly below about 52% (no sharp cut-off); inactive = mostly above about 56%.

test system: DeltatarO mutant; test: growth inhibition of S. aureus wild type versus tarO mutant, primary screen, teichoic acid synthesis inhibitors, RN4220, OD600 (AID 463173); details: OD600, 18 h, active compounds read low, screened at 18.75 µg/mL (by protocol)

Point of comparison: `Cc1ccc(S(=O)(=O)c2cn(CC(=O)Nc3ccc4c(c3)OCO4)c3ccccc3c2=O)cc1C`, survival 112%. Against it:
- O=C(NC1CCCCC1)c1cccs1 — lower, 107%
- COCCN(Cc1cc2cc3c(cc2nc1Cl)OCO3)C(=O)Nc1ccccc1OC — lower, 92%
- CCOc1ccc(CN(C(=O)c2nc(SC)ncc2Cl)C2CCS(=O)(=O)C2)cc1 (centres undefined) — lower, 88%
- Cc1ccc(-c2ccc(=O)n(CC(=O)Nc3ccc(F)c(Cl)c3)n2)cc1C — lower, 82%
- COc1ccccc1Nc1cc(C(=O)NCc2cccs2)c2ccccc2n1 — lower, 73%
- Cc1cc(=O)[nH]c2nnc(SCCC(C)C)n12 — lower, 73%
- CCCNC(=O)c1cnc2c(-c3ccc(OCC)c(OCC)c3)c(C)nn2c1-c1ccccc1 — lower, 92%
- CCOc1ccc(-c2c(C)nn3c(C)c(C(=O)Nc4cc(C)cc(C)c4)cnc23)cc1OCC — higher, 118%
- Cc1nn2c(C)c(C(=O)NCCc3ccccc3)cnc2c1-c1ccccc1 — lower, 81%
- Cc1nn2c(C)c(C(=O)NCC(C)c3ccccc3)cnc2c1-c1ccccc1 (centres undefined) — lower, 101%
- Cc1nn2c(C)c(C(=O)NCc3cccc(Br)c3)cnc2c1-c1ccccc1 — lower, 66%
- CCCCNC(=O)c1cnc2c(-c3ccc(OCC)c(OCC)c3)c(C)nn2c1-c1ccccc1 — lower, 73%
- CCOc1ccc(-c2c(C)nn3c(C)c(C(=O)Nc4cccc(Cl)c4C)cnc23)cc1OCC — lower, 76%
- COc1cc(CNC(=O)c2cnc3c(-c4cccc(C)c4)c(C)nn3c2C)cc(OC)c1OC — lower, 68%
- Cc1ccc(-n2c(SCC(=O)Nc3ccc4c(c3)OCO4)nc3c([nH]c4ccccc43)c2=O)cc1 — higher, 128%
- CCOc1ccc(CNC(=O)Cn2c(=O)c3cccn3c3ccc(F)cc32)cc1OC — lower, 47%
- COc1cc(NC(=O)c2cc(-c3ccc4c(c3)OCO4)on2)cc(OC)c1OC — higher, 115%
- CCn1cc(C(=O)N(C)Cc2ccccc2)c(=O)c2cc(S(=O)(=O)N3CCc4ccccc4C3)ccc21 — lower, 65%
- O=C(Cn1cc(C(=O)C(F)(F)F)c2ccccc21)N1CCCCCC1 — lower, 56%
- COc1cc(C(=O)NCc2nnnn2-c2ccc(C)c(C)c2)cc(OC)c1OC — lower, 98%
- CCOc1ccc(CCNC(=O)c2cnc3c(-c4ccc(F)cc4)c(C)nn3c2C)cc1OCC — higher, 134%
- CCOc1ccc(-c2c(C)nn3c(C)c(C(=O)NCCc4ccccc4)cnc23)cc1OCC — lower, 54%
- CCN1/C(=C\C(=O)C2CC2)Sc2ccccc21 — lower, 81%
- COc1ccc(OCC(O)Cn2c(C(C)C)nc3ccccc32)cc1 (centres undefined) — lower, 88%
- COc1ccc(OCc2nc3ccccc3n2C(C)C)cc1 — lower, 88%
- Cc1nc2ccccc2n1C(C)c1ccccc1 (centres undefined) — lower, 77%
- Cc1ccc(NC(=O)c2nnn(Cc3cccc(C(F)(F)F)c3)c2N)c(C)c1 — lower, 86%
- COc1ccc(-n2c(=O)c3c4c(sc3n(Cc3cc(C)ccc3C)c2=O)CN(C(C)=O)CC4)c(OC)c1 — lower, 93%
- Cc1cccc(CC(=O)NC2CC(=O)N(c3ccc4c(c3)OCCO4)C2)c1 (centres undefined) — lower, 72%
- CN1C(=O)Cc2cc(S(=O)(=O)N3CCN(c4cccc(C(F)(F)F)c4)CC3)ccc21 — higher, 116%
- CCOC(=O)c1c(C)[nH]c(C)c1S(=O)(=O)NCC(=O)N1CCN(c2ccccc2OC)CC1 — lower, 102%
- CC(NC(=O)c1cc(-c2ccc(Cl)cc2)on1)c1ccccc1 (centres undefined) — higher, 142%
- COc1ccc(OC)c(-c2cc(C(=O)Nc3cnn(Cc4ccc(Cl)cc4Cl)c3)no2)c1 — lower, 64%
- CC(=O)Nc1ccc(NC(=O)c2cc(-c3cccs3)on2)cc1 — lower, 78%
- CCc1ccc(NC(=O)c2cc(-c3cccs3)on2)cc1 — higher, 161%
- COc1ccc(OC)c(-c2cc(C(=O)NCc3ccc(Cl)cc3)no2)c1 — lower, 47%
- Cc1c(Cl)cccc1NC(=O)c1cc(-c2cccc(Cl)c2)on1 — lower, 61%
- Cc1c(Cl)cccc1NC(=O)c1cc(-c2cccs2)on1 — lower, 66%
- CC(C)c1cc(C(=O)NC(C)c2ccccc2)no1 (centres undefined) — lower, 50%
- Cc1cc(Nc2ccc(Cl)cc2C)nc(-n2nc(C)cc2C)n1 — lower, 74%
- Cc1ccc(Cn2c(CO)cnc2SCc2ccc(F)cc2)cc1 — lower, 109%
- COc1cccc(N2C(=O)C(CC(=O)Nc3cccc(F)c3)N(C(C)C)C2=O)c1 (centres undefined) — lower, 94%
- Cc1ccc(CSc2c(C)cnc3c2c(=O)n(C)c(=O)n3C)cc1 — lower, 78%
- COc1ccc(OCC(=O)OC2CCN(C)CC2)cc1 — the same, 112%
- CCN(CC)CCCNC(=O)c1cn(CC)c2ccc(S(=O)(=O)N3CCC(C)CC3)cc2c1=O — lower, 105%

For `Cc1nnc(NC(=O)c2nc(S(=O)(=O)Cc3ccccc3)ncc2Cl)s1`, the survival was 48% (active).
With `CCOc1ccc(-c2c(C)nn3c(-c4ccccc4)c(C(=O)NCCOC)cnc23)cc1OCC` the survival was -5% (active).
`CCNC(=O)c1cnc2c(-c3ccccc3)c(C)nn2c1C` was tested, and the survival was 8% (active).
`Cc1cccc(CNC(=O)c2cnc3c(-c4cccc(C)c4)c(C)nn3c2C)c1` was tested, and the survival was 17% (active).
In the case of `CCOc1ccc(-c2c(C)nn3c(C)c(C(=O)Nc4ccccc4C(=O)OC)cnc23)cc1OCC`, the survival is reported as -4% (active).
For `CCOc1ccc(CCNC(=O)c2cnc3c(-c4ccccc4)c(C)nn3c2C)cc1OCC`, the survival was 20% (active).
With `COc1ccc(OCc2nc3ccccc3n2C(C)c2ccccc2)cc1` (centres undefined) the survival was -15% (active).
With `CCC(C)Cn1c(COc2ccc(OC)cc2)nc2ccccc21` (centres undefined) the survival was -1% (active).
With `Cc1ccc(OCc2nc3ccccc3n2CC(C)C)cc1` the survival was 1% (active).
`COc1ccc(OC)c(-c2cc(C(=O)NC(C)c3ccccc3)no2)c1` (centres undefined) was tested, and the survival was -14% (active).
In the case of `COc1ccc(OC)c(-c2cc(C(=O)Nc3ccc(C)c(C)c3)no2)c1`, the survival is reported as -1% (active).
With `COc1ccc(OC)c(-c2cc(C(=O)Nc3cccc(Cl)c3C)no2)c1` the survival was 2% (active).
For `Cc1ccc(NC(=O)c2cc(-c3cccs3)on2)cc1C`, the survival was 45% (active).
